Most compounds without a hit are left out; they make up all but 6.7% or so of the library.
C diff HTS: inhibitors of Clostridium difficile growth; Clostridium difficile clinical isolate growth, OD600, 24 h; active compounds read low; growth activity, negative = inhibition, % at 16 µg/mL (by protocol); 86,000 compounds, 0.25% hits;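 active = mean growth activity at or below -80% and every replicate also at or below -80%; inconclusive = mean at or below -80% but some replicate above -80%; inactive = mean growth activity above -80%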
T cruzi growth-1: inhibitors of T. cruzi proliferation; 77,000 compounds, 5.9% hits; T. cruzi beta-gal in NIH3T3, GalScreen luminescence, 90 h; inhibition, % at 8.34 µM; AID 624255;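 active = mean inhibition above about 93%, with at least 55% of replicates each passing it, limit read from the data, passing the limit was not always enough; inconclusive = only one of those two conditions holds; inactive = neither condition holds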
Pf Dd2 growth: blocks growth of Plasmodium falciparum Dd2 parasites; P. falciparum Dd2 growth, SYBR Green, 72 h; active compounds read low; activity change, % at 10 µM; 94,000 compounds, 2.3% hits; in the data active = activity change below about -80%; inconclusive = no clear call, values can overlap the other calls
T cruzi growth-2: Trypanosoma cruzi proliferation inhibition. shares compounds with T cruzi growth-1. T. cruzi beta-gal in NIH3T3, GalScreen luminescence, 90 h. inhibition, % at 8.35 µM. 5,600 compounds, 72% hits;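 active = mean replicate inhibition above about 95% and at least 55% of replicates individually reaching it, limit read from the data; inconclusive = only one of the two criteria is met; inactive = neither criterion is met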
T cruzi growth-3: Trypanosoma cruzi proliferation inhibition | shares compounds with T cruzi growth-1 | T. cruzi beta-gal in NIH3T3, GalScreen luminescence, 90 h | inhibition, % at 2.09 µM | 5,600 compounds, 21% hits | AID 651740;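 active = mean inhibition above about 95%, with at least 55% of replicates also reaching it, limit read from the data; inconclusive = meets just one of the two conditions; inactive = meets neither condition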
3T3 cytotox: kills mouse NIH/3T3 fibroblasts; cytotoxicity (signal decrease), % at 8.35 µM; shares compounds with T cruzi growth-1; 5,600 compounds, 14% hits; AID 651742; NIH/3T3 viability, CellTiter-Glo ATP luminescence, 90 h;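 active = mean signal decrease across replicates above about 35% based on untreated-well scatter, with enough replicates individually passing, limit read from the data; inconclusive = no rule stated though some were filed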
NIH3T3 tox 2: kills mouse NIH/3T3 fibroblasts. 5,600 compounds, 56% hits. NIH/3T3 viability, CellTiter-Glo ATP luminescence, 90 h. shares compounds with T cruzi growth-1. AID 651744. inhibition, % at 24.9 µM;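 active = mean loss of cell viability signal at or above a set limit, and enough replicates individually reaching it; inconclusive = meets only the mean limit or only the replicate share; inactive = meets neither condition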
Of the large screens only hits and unclear results are named; the others gave an inactive call (follow-up assays come after a bar, where shown).

CO[C@@H]1CN(C)C(=O)c2cc(NC(=O)c3cnccn3)ccc2OC[C@H](C)N(C(=O)C2CC2)C[C@H]1C	none
C[C@@H]1CN([C@H](C)CO)S(=O)(=O)c2ccc(C#CCN(C)C)cc2O[C@@H]1CN(C)C(=O)C1CC1	none
C[C@@H]1CN([C@@H](C)CO)S(=O)(=O)c2ccc(Br)cc2O[C@H]1CN(C)C(=O)Nc1ccc2c(c1)OCO2	none (no result: T cruzi growth-1)
C[C@H]1CN([C@@H](C)CO)C(=O)c2cccc(NC(=O)c3cnccn3)c2O[C@@H]1CN(C)Cc1ccc(C(=O)Nc2ccccc2N)cc1	T cruzi growth-1 102, Pf Dd2 growth -94 | T cruzi growth-2 111 | T cruzi growth-3 inactive | 3T3 cytotox inactive | NIH3T3 tox 2 inconclusive
C[C@@H]1CN([C@H](C)CO)C(=O)c2cc(NC(=O)c3ccccc3)ccc2O[C@@H](C)CCCCO[C@H]1CN(C)Cc1ccccc1	T cruzi growth-1 103 | T cruzi growth-2 113 | T cruzi growth-3 inactive | 3T3 cytotox inactive | NIH3T3 tox 2 89
C[C@H](CO)N1C[C@H](C)[C@H](CN(C)C(=O)Nc2ccc3c(c2)OCO3)Oc2ncc(-c3cc4ccccc4o3)cc2C1=O	none (no result: T cruzi growth-1)
C[C@H](CO)N1C[C@H](C)[C@H](CN(C)C(=O)Nc2ccc3c(c2)OCO3)OCCCC[C@H](C)Oc2ccc(NS(=O)(=O)c3ccc(Cl)cc3)cc2C1=O	T cruzi growth-1 96.8 | T cruzi growth-2 112.5 | T cruzi growth-3 inactive | 3T3 cytotox inactive | NIH3T3 tox 2 inactive
CC(C)CC#Cc1ccc([C@H]2[C@@H](CO)N3CCCCN(C(=O)Nc4ccccc4)C[C@@H]23)cc1	T cruzi growth-1 106 | T cruzi growth-2 98 | T cruzi growth-3 103 | 3T3 cytotox inactive | NIH3T3 tox 2 87
COCC#Cc1cnc2c(c1)C(=O)N([C@H](C)CO)C[C@H](C)[C@@H](CN(C)Cc1ccccc1F)O2	none
CCN(C[C@H]1N[C@H](CO)[C@H]1c1ccc(C2=CCCC2)cc1)C(=O)c1cccnc1	none
COc1ccc(S(=O)(=O)N(C)C[C@H]2OCCCC[C@H](C)Oc3ccc(NC(=O)Nc4cccc5ccccc45)cc3C(=O)N([C@@H](C)CO)C[C@@H]2C)cc1	none
COc1cccc(-c2cn(CC[C@@H]3CC[C@H](NC(C)=O)[C@H](CO)O3)nn2)c1	none
CC(C)CC#Cc1ccc2c(c1)O[C@@H](CN(C)S(=O)(=O)c1cccc(F)c1)[C@H](C)CN([C@@H](C)CO)S2(=O)=O	T cruzi growth-1 110, Pf Dd2 growth inconclusive | T cruzi growth-2 inconclusive | T cruzi growth-3 115 | 3T3 cytotox inactive | NIH3T3 tox 2 68
CC(C)CC#Cc1ccc2c(c1)O[C@@H](CN(C)C(=O)Cc1cccnc1)[C@@H](C)CN([C@H](C)CO)S2(=O)=O	none (no result: T cruzi growth-1)
O=C(C[C@H]1C=C[C@H](NC(=O)C2CCC2)[C@@H](CO)O1)NCCCN1CCOCC1	none (no result: C diff HTS)
COc1cccc(-c2ccc3c(c2)[C@@H]2[C@@H](CCN2C(=O)Cc2ccccc2)[C@@H](CO)N3)c1	none
CCc1csc(N2[C@@H](C#N)[C@@H](c3ccc(-c4ccc(F)cc4)cc3)[C@@H]2CO)n1	T cruzi growth-1 98 | T cruzi growth-2 98 | T cruzi growth-3 inactive | 3T3 cytotox 49 | NIH3T3 tox 2 83
Cc1ccccc1-c1ccc([C@@H]2[C@H]3CN(S(=O)(=O)c4cn(C)cn4)CCCCN3[C@H]2CO)cc1	T cruzi growth-1 126 | T cruzi growth-2 inactive | T cruzi growth-3 inactive | 3T3 cytotox inactive | NIH3T3 tox 2 26
